Reference: PubChem BioAssay (NCI)
Compounds without any hit were thinned out: in the full panel of roughly 79,000, 15% have a hit. Active and inactive are the calls of the source. Cut-off read from the data, not from the text of the source: active = growth inhibition above about 70%; inactive = the rest.

Legend:
[1] = NCI Yeast Anticancer Drug Screen. Data for the wt1 strain (AID 149);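 note: 0% = growth of vehicle-treated wt1 cultures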; details: S. cerevisiae wt1 strain (SPY 50644) growth inhibition, hits give high values
How it was run: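 wt1 yeast, compound-treated; % growth inhibition vs vehicle control.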

[2] = NCI Yeast Anticancer Drug Screen. Data for the rad50EPP+ strain (AID 151);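 note: 0% = growth of vehicle-treated control cultures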; details: S. cerevisiae rad50 mutant strain, hits give high values
How it was run: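 Genetically defined yeast (rad50EPP+, DNA damage repair alteration) is grown with compound, and inhibition of growth is expressed relative to vehicle-treated controls.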

[3] = NCI Yeast Anticancer Drug Screen. Data for the mgt1 strain (AID 153); details: S. cerevisiae mgt1 mutant growth inhibition, hits give high values
How it was run: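 In the mgt1 strain, test compounds were added and growth inhibition was determined relative to vehicle-treated controls.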

[4] = NCI Yeast Anticancer Drug Screen. Data for the rad50 strain (AID 155);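 note: 0% = growth of vehicle-only cultures of the same strain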; details: S. cerevisiae rad50 strain growth inhibition, hits give high values
How it was run: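 Genetically altered yeast (DNA repair pathway); compound treatment; growth inhibition vs vehicle ctrl.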

[5] = NCI Yeast Anticancer Drug Screen. Data for the mec2-1 strain (AID 157); details: S. cerevisiae mec2-1 strain, hits give high values
How it was run: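 Each compound was tested on mec2-1 yeast, a strain altered in DNA damage repair or cell cycle control. Growth inhibition is reported relative to vehicle.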

[6] = NCI Yeast Anticancer Drug Screen. Data for the rad14 strain (AID 159);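 note: 0% = growth of vehicle-treated control cultures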; details: S. cerevisiae rad14 strain growth inhibition, hits give high values
How it was run: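 Test compounds were applied to a repair-deficient yeast strain. Its growth was then compared with that of cultures given vehicle alone, and inhibition was expressed relative to those controls.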

[7] = NCI Yeast Anticancer Drug Screen. Data for the sgs1 mgt1 strain (AID 161);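 note: 0% = growth of cultures given vehicle only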; details: S. cerevisiae sgs1 mgt1 strain, hits give high values
How it was run: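 Inhibition of yeast growth, normalised to vehicle-treated controls, is reported for a strain bearing genetic alterations in DNA damage repair.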

[8] = NCI Yeast Anticancer Drug Screen. Data for the cln2 rad14 strain (AID 165);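 note: 0% = growth equal to vehicle treated cultures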; details: S. cerevisiae cln2 rad14 strain, hits give high values
How it was run: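 Test compounds were added to cln2 rad14 yeast cultures; inhibition of growth was then determined by comparison with vehicle treatment.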

[9] = NCI Yeast Anticancer Drug Screen. Data for the bub3 strain (AID 167); details: S. cerevisiae bub3 mutant strain, hits give high values
How it was run: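 Yeast carrying a defined mutation is treated with each compound, and growth is compared with that of vehicle-exposed cells to give inhibition.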

[10] = NCI Yeast Anticancer Drug Screen. Data for the wt2 strain (AID 169);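 note: 0% = growth of vehicle-treated yeast cultures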; details: S. cerevisiae wt2 strain growth inhibition, hits give high values
How it was run: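 The panel's yeast strains carry defined changes in DNA repair or cell cycle genes. Each strain is grown with compound, and growth loss is scored relative to vehicle.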

[11] = NCI Yeast Anticancer Drug Screen. Data for the sgs1 strain (AID 173);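 note: 0% = growth of vehicle-only control cultures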; details: S. cerevisiae sgs1 mutant, hits give high values
How it was run: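 Vehicle-treated cultures served as reference for growth inhibition of a yeast strain altered in DNA damage repair or cell cycle control after compound exposure.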

[12] = NCI Yeast Anticancer Drug Screen. Data for the mlh1 rad18 strain (AID 175); details: S. cerevisiae mlh1 rad18 strain growth inhibition, hits give high values
How it was run: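 Inhibition values reflect reduced growth of mutant yeast versus vehicle-treated controls following compound exposure; the mutations affect DNA damage repair.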

[13] = NCI Yeast Anticancer Drug Screen. Data for the rad18 strain (AID 177); details: S. cerevisiae rad18 mutant growth inhibition, hits give high values
How it was run: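 Steps: expose repair-mutant yeast to compound; measure growth; express as inhibition relative to vehicle control.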

[14] = NCI Yeast Anticancer Drug Screen. Data for the CLN2oe strain (AID 163);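 note: 0% = growth of vehicle-only control cultures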; details: S. cerevisiae CLN2oe strain, hits give high values
How it was run: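 First, the altered yeast strain was treated with each compound; second, its growth was measured; finally, inhibition was derived by comparison with vehicle controls.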

[15] = at 5.0 µM (retest, dose inferred, filed as 0.5)
[16] = at 50.0 µM (retest, dose inferred, filed as 5.0)

Measured: growth inhibition

O=C(O)/C=C\C(=O)NNc1ccc(Br)cc1
active: [1]; at 3.7 µM 97% | [1]; at 11.0 µM 99% | [1]; at 33.0 µM 99% | [1]; at 100.0 µM 99% | [2]; at 3.7 µM 78% | [2]; at 11.0 µM 98% | [2]; at 33.0 µM 99% | [2]; at 100.0 µM 99% | [3]; at 11.0 µM 99% | [3]; at 33.0 µM 99% | [3]; at 100.0 µM 98% | [4]; at 11.0 µM 99% | [4]; at 33.0 µM 98% | [4]; [16] 97% | [4]; at 50.0 µM 98.3% | [4]; at 100.0 µM 99% | [5]; at 3.7 µM 90% | [5]; [15] 76% | [5]; at 11.0 µM 99% | [5]; at 33.0 µM 99% | [5]; [16] 99% | [5]; at 50.0 µM 98.2% | [5]; at 100.0 µM 99% | [6]; at 3.7 µM 99% | [6]; at 11.0 µM 99% | [6]; at 33.0 µM 99% | [6]; at 100.0 µM 99% | [7]; [16] 98% | [7]; at 50.0 µM 98.5% | [8]; [16] 97% | [8]; at 50.0 µM 97.3% | [9]; at 11.0 µM 99% | [9]; at 33.0 µM 99% | [9]; [16] 97% | [9]; at 50.0 µM 98.5% | [9]; at 100.0 µM 99% | [10]; at 3.7 µM 99% | [10]; at 11.0 µM 99% | [10]; at 33.0 µM 99% | [10]; at 100.0 µM 99% | [11]; at 11.0 µM 99% | [11]; at 33.0 µM 99% | [11]; at 100.0 µM 99% | [12]; [16] 98% | [12]; at 50.0 µM 98.3% | [13]; at 3.7 µM 95% | [13]; at 11.0 µM 98% | [13]; at 33.0 µM 98% | [13]; at 100.0 µM 98%
inactive: [1]; at 1.2 µM 2% | [2]; at 1.2 µM 14% | [3]; at 1.2 µM -1% | [3]; at 3.7 µM 32% | [4]; at 1.2 µM 8% | [4]; at 3.7 µM 53% | [4]; [15] 10% | [5]; at 1.2 µM 1% | [6]; at 1.2 µM 4% | [7]; [15] 31% | [8]; [15] 15% | [9]; at 1.2 µM 10% | [9]; at 3.7 µM 60% | [9]; [15] 3% | [10]; at 1.2 µM 13% | [11]; at 1.2 µM 4% | [11]; at 3.7 µM 66% | [12]; [15] 27% | [13]; at 1.2 µM -2%

[N-]=[N+]=NC1CC(n2ccc(=O)[nH]c2=O)OC1COC(c1ccccc1)(c1ccccc1)c1ccccc1 (stereo unspecified)
inactive: [1]; at 1.2 µM 1% | [1]; at 3.7 µM 4% | [1]; at 11.0 µM 11% | [2]; at 1.2 µM 1% | [2]; at 3.7 µM 0% | [2]; at 11.0 µM 0% | [2]; at 33.0 µM -2% | [2]; at 100.0 µM -7% | [3]; at 1.2 µM 0% | [3]; at 3.7 µM 3% | [3]; at 11.0 µM 16% | [4]; at 1.2 µM 1% | [4]; at 3.7 µM 3% | [4]; at 11.0 µM 48% | [4]; at 50.0 µM 41.8% | [5]; at 1.2 µM -3% | [5]; at 3.7 µM -1% | [5]; [15] 18% | [5]; at 11.0 µM 27% | [6]; at 1.2 µM 2% | [6]; at 3.7 µM 5% | [6]; at 11.0 µM 18% | [7]; [15] 15% | [7]; at 50.0 µM 50.5% | [14]; at 1.2 µM -4% | [14]; at 3.7 µM -4% | [14]; at 11.0 µM 26% | [8]; [15] 33% | [9]; at 1.2 µM 0% | [9]; at 3.7 µM -2% | [9]; [15] 8% | [9]; at 11.0 µM 15% | [10]; at 1.2 µM 0% | [10]; at 3.7 µM -1% | [10]; at 11.0 µM 23% | [11]; at 1.2 µM 0% | [11]; at 3.7 µM 2% | [11]; at 11.0 µM 17% | [12]; at 50.0 µM 50.6% | [13]; at 1.2 µM 3% | [13]; at 3.7 µM 13% | [13]; at 11.0 µM 52%
active: [1]; at 33.0 µM 89% | [1]; at 100.0 µM 91% | [3]; at 33.0 µM 76% | [3]; at 100.0 µM 80% | [4]; [15] 76% | [4]; at 33.0 µM 93% | [4]; [16] 82% | [4]; at 100.0 µM 83% | [5]; at 33.0 µM 86% | [5]; [16] 79% | [5]; at 50.0 µM 89.7% | [5]; at 100.0 µM 85% | [6]; at 33.0 µM 77% | [6]; at 100.0 µM 81% | [7]; [16] 80% | [14]; at 33.0 µM 89% | [14]; at 100.0 µM 80% | [8]; [16] 81% | [8]; at 50.0 µM 88.9% | [9]; at 33.0 µM 85% | [9]; [16] 76% | [9]; at 50.0 µM 89.8% | [9]; at 100.0 µM 83% | [10]; at 33.0 µM 81% | [10]; at 100.0 µM 80% | [11]; at 33.0 µM 84% | [11]; at 100.0 µM 86% | [12]; [15] 74% | [12]; [16] 86% | [13]; at 33.0 µM 94% | [13]; at 100.0 µM 87%
